Screening data from PubChem BioAssay.
TRHR agonist = agonists of human TRH receptor | P34981 | TRHR cells, calcium flux fluo-8, FDSS agonist mode | activation, % at 2 µM | 360,000 compounds, 0.18% hits | AID 493084; further: 0% is about no effect
Target sequence (P34981 whole entry, looked up): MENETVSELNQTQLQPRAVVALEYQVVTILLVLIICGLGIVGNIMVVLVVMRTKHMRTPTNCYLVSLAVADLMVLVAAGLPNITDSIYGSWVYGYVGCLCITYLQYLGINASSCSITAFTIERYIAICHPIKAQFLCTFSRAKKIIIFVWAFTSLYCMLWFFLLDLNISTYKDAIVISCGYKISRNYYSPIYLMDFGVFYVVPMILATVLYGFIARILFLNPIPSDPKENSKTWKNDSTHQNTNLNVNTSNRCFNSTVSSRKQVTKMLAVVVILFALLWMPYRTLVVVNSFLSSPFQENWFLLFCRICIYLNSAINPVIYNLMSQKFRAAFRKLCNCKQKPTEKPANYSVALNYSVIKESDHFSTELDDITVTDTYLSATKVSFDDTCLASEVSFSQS
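Steps: seed TRHR cells overnight; add fluo-8 no-wash Ca dye, RT 30 min–1.5 h; record 10 s baseline; pin-transfer compounds; monitor fluorescence 1 cycle/s for the agonist window. Calcium increases flag candidate agonists.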
D1 agonist = activates the human D1 dopamine receptor; P21728; HEK293 T-REx D1 cells, calcium flux, agonist mode; activation, % at 2 µM; 360,000 compounds, 1% hits; further: 0% is about no effect
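Tetracycline-induced HEK293 TREx D1 cells, force-coupled to calcium signalling, were dye-loaded with a no-wash calcium kit. Compound was pin-added after a 10 s baseline. Fluorescence was read kinetically at 1 cycle/s for 180 s, with calcium rises flagged as agonism.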
D1 antagonist = human D1 dopamine receptor antagonism | P21728 | HEK293 TREx D1 cells, calcium flux, dopamine EC80; active compounds read low | activity change, negative = inhibition, % at 10 µM | 360,000 compounds, 3.2% hits | AID 504652; in the data active means activity change below about -30%; further: on the % scale 0 is the no-effect control and ±100 the full control effect
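Inducible Hek293 Trex D1 cells (tetracycline, overnight, 30 C). Calcium dye 30–90 min RT. Antagonist mode: EC80 dopamine added after 180 s compound read.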
TRHR enhancer = allosterically enhances the human TRH receptor | 360,000 compounds, 0.66% hits | enhancement, % at 2 µM | TRHR cells, fluo-8 calcium fluorescence, EC20 TRH enhancement | AID 493056; in the data active means enhancement above about 30%; further: 0% is about no effect
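TRHR-expressing cells loaded with fluo-8 calcium dye were read kinetically (ex 480/em 530) during compound addition, then stimulated with an EC20 of TRH (10 nM final). Enhancement of the Gq-mediated intracellular calcium response was scored.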
D1 PAM = potentiators of human D1 dopamine receptor | 360,000 compounds, 0.036% hits | potentiation, % at 10 µM | AID 504651 | HEK293 TREx D1 cells, calcium flux, dopamine EC20 potentiation; in the data active means potentiation above about 30%; further: 0% is about no effect
* hit, by the source's call; . = no result shown. Shown are actives, neighbours in structure and some others; about 4.7% of the full set was active somewhere. Unless noted, no stated cut-off is given here; in the data, active means activation above about 30%; inactive means the rest.

SMILES	TRHR agonist	D1 agonist	D1 antagonist	TRHR enhancer	D1 PAM
Cc1nc(NC(=O)c2ccccc2)sc1C1(C)CC(c2c(Cl)cccc2Cl)=NO1 (stereo not given)	0	3	-36*	-3	-8
CCOC(=O)C1(CC2CC2)CCN(Cc2cn[nH]c2-c2cccc(F)c2)CC1	2	1	-38*	-4	-7
COc1cc(/C=C2\Oc3cc(O)ccc3C2=O)ccc1O	33*	63*	7	-7	-6
COc1cccc(C(C2=C(O)CC(C)(C)CC2=O)C2C(=O)CC(C)(C)CC2=O)c1 (stereo not given)	0	1	-2	34*	-3
COc1ccc(-c2cc(C(F)F)n3ncc(C(=O)Nc4c(C)n(C)n(-c5ccccc5)c4=O)c3n2)cc1	-2	3	-13	-3	-3
CCOC(=O)c1c(C)n(-c2ccc(C)cc2)c2ccc(O)c(CN(C)C)c12	0	34*	-24	2	-11
CCOCCCNC(=O)C(Cc1ccccc1)NS(=O)(=O)c1ccc2c(c1)c(=O)n(C)c(=O)n2C (stereo not given)	0	-4	-2	7	-1
Cc1ccc(Nc2nc(-c3c(C)nc4ccccn34)cs2)cc1	-1	2	-48*	-9	-6
Cc1ccsc1C(=O)N1CC=C(c2ccccc2)CC1	0	12	-31*	1	5
CN(C)c1ccc(NC(=O)CSC2=Nc3ccccc3C3=NC(CC(=O)NCc4ccccc4)C(=O)N23)cc1 (stereo not given)	-1	7	-12	0	-1
CCOc1ccc(NC(=O)c2ccccc2OC)cc1	0	0	-13	-3	41*
CCC1CN(C(=O)N2CCC(C(=O)NCCN(C)C)CC2)c2ccccc2O1 (stereo not given)	0	0	7	15	4
COc1ccc(C2c3c(n(C)c4ccccc34)C(=O)N2CC(=O)Nc2cccc(Cl)c2)cc1 (stereo not given)	2	3	3	2	4
CNC(=O)c1cc2cccc(OC)c2oc1=O	0	0	-12	4	-2
COc1ccc(-c2cc3cccc(OC)c3oc2=O)cc1	-1	1	-3	-2	2
N#C/C(=C\c1ccc(-c2ccc(Br)cc2)o1)C(=O)NCCc1c[nH]c2ccccc12	1	3	-34*	6	-6
COc1cc(NC(=O)c2cccs2)c(OC)cc1NC(=O)Nc1ccc(F)cc1	-1	2	-45*	0	-10
CCOC(=O)c1cc(-c2ccccc2)n(CCCC(=O)Nc2ccc(C)c(Cl)c2)c1C	1	7	-3	7	-8
COc1ccc(C(=O)OCC(=O)NCC2CCCCC2)c(OC)c1	-1	1	2	-10	-1
COc1ccc(NC(=O)CN2C(=O)C(c3ccc(C)cc3)=NC23CCCCCC3)cc1Cl	0	4	-5	2	-2
CC1CCN(S(=O)(=O)c2cnc[nH]2)CC1	0	4	-14	-5	1
COc1ccc(NC(=O)[C@@]2(CC(=O)O)CC(/C=C/c3ccccc3)=NO2)cc1	1	1	4	-1	-6
O=C(CN1CCCN(Cc2ccc(F)cc2)S1(=O)=O)NCc1ccccc1Cl	-1	-1	3	7	-1
O=C(Nc1ccc(Cl)cc1)NC1CCCCC1Cc1ccco1 (stereo not given)	1	5	-34*	-6	-9
CC(Oc1ccccc1F)C(=O)Nc1ccc(-c2nc3ccccc3s2)cc1 (stereo not given)	-1	14	9	1	0
SMILES	TRHR agonist	D1 agonist	D1 antagonist	TRHR enhancer	D1 PAM
O=C(NCCN1C(=O)S/C(=C\c2cccc(Cl)c2Cl)C1=O)C1=COCCO1	-1	5	-8	1	-1
c1cncc(-c2nnc(SCc3nc4ccccc4[nH]3)o2)c1	0	2	-4	2	-6
CCO[C@@H]1OC(C(=O)N2CCN(C)CC2)=C[C@H](C(C)(C)C)[C@H]1CCCO	0	-3	18	35*	8
CCOC(=O)C1=C(C)OC(N)=C(C(=O)OCC)C1c1cccnc1 (stereo not given)	-1	-1	-33*	1	-7
CC(C)Oc1ccc(/C=C(/NC(=O)c2ccccc2)C(=O)NC(Cc2ccccc2)C(=O)O)cc1 (stereo not given)	0	2	-5	-3	.
CSc1ccc(S(=O)(=O)NCC(=O)OCC(=O)N2CCC(C)CC2)cc1[N+](=O)[O-]	0	1	-31*	0	-3
Cc1cc(OCCSc2nnc(-c3cccs3)n2C)ccc1Cl	0	35*	-20	6	-13
CC(C)c1ccc(NC(=O)CN2C(=O)COc3ccc(S(=O)(=O)N4CCCCC4)cc32)cc1	0	5	1	-6	-3
